Active and inactive are the calls of the source.
Legend:
[1] = system: Human papillomavirus type 1a protein E7 (residues 44-93); assay: small molecules binding HPV E7 44-93 – biochemical, small-molecule microarray, residues 44-93, 635 nm fluorescence, primary screen (AID 1108); conditions: fluorescence 635 nm, higher = more signal;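 also: E7 fragment applied at 1 µg/mL in TBST for 1 h at 4 C; score combines spot fluorescence with its signal to noise ratio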
[2] = hepatitis C replication reporter changes, two-sided – Huh7 cells, luciferase reporter, HCV replication inhibitor project, primary screen (AID 1109); conditions: Huh7 HCV replicon luciferase reporter, 48 h; higher = more signal;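 also: huh7 hepatoma cells harbouring a luciferase neomycin HCV replicon reporter; luciferase luminescence as measure of HCV replicon replication; test concentration not given here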
[3] = biological target: Left-right determination factor 2 (Homo sapiens) (UniProt O00292); assay: small molecules binding LEFTY2 protein – biochemical, small-molecule microarray, 635 nm fluorescence scan, primary screen (AID 1110); conditions: higher = more signal
[4] = biological target: Calmodulin-1 (Homo sapiens) (UniProt P0DP23); assay: small molecules binding calmodulin-1 with EGTA – biochemical, small-molecule microarray, Cy5-labelled CALM1, profiling panel (AID 1111); conditions: Cy5-CALM1 binding fluorescence, higher = more signal;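 also: labelled calmodulin applied in Tris saline Tween buffer holding calcium plus EGTA and DTT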
[5] = biological target: Calmodulin-1 (Homo sapiens) (UniProt P0DP23); assay: small molecules binding Ca-loaded calmodulin-1 – biochemical, small-molecule microarray, Cy5-labelled CALM1, plus calcium, artefact control for SMM control-protein annotation, profiling panel (AID 1112); conditions: Cy5-CALM1 binding fluorescence, higher = more signal;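 also: score merges spot fluorescence with signal to noise from triplicate slides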
[6] = probe aWnt5a binding to arrayed compounds – biochemical, biotinylated probe, 635/667 nm fluorescence, primary screen (AID 1113); conditions: small-molecule microarray, higher = more signal;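 also: score merges 667 nm fluorescence intensity with signal-to-noise per printed feature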
[7] = probe aShh binding to arrayed compounds – biochemical, biotinylated probe, 635/667 nm fluorescence, primary screen (AID 1114); conditions: small-molecule microarray, higher = more signal;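 also: probe is biotin-labelled aShh protein from a stem cell growth factor screen; measures binding of labelled protein to compounds printed on the slide; score merges feature fluorescence at 667 nm with signal-to-noise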
[8] = probe aNog binding to arrayed compounds – biochemical, biotinylated probe, 635/667 nm fluorescence, primary screen (AID 1115); conditions: small-molecule microarray, higher = more signal;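 also: probe is biotinylated aNog protein used at 0.15 µg/mL for 1 h at 4 C; z-score combines 667 nm fluorescence of each spot with its signal to noise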
[9] = biological target: Torsin-1A-interacting protein 1 (Homo sapiens) (UniProt Q5JTV8); assay: compound microarray binding of lysate hLAP1 – cell lysate, small-molecule microarray, COS7 lysate, 635/667 nm fluorescence, primary screen (AID 1116); conditions: 635 nm fluorescence, higher = more signal
[10] = biological target: Alpha-bungarotoxin (Bungarus multicinctus) (UniProt P60615); assay: compounds binding labelled alpha-BTX control protein – biochemical, small-molecule microarray, Alexa647 label, 635/667 nm fluorescence, artefact control for SMM control protein annotation, profiling panel (AID 1117); conditions: alpha-BTX-A647 binding fluorescence, higher = more signal
Albumin (Bos taurus) = Albumin (Bos taurus) (UniProt P02769); assay: compounds binding labelled BSA control protein – biochemical, small-molecule microarray, Alexa647 label, 635/667 nm fluorescence, artefact control for SMM control protein annotation, profiling panel (AID 1118); conditions: BSA-A647 binding, fluorescence 635 nm, higher = more signal;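 also: score merges 667 nm emission intensity and signal-to-noise per printed compound spot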
[11] = probe aXIP binding to arrayed compounds – biochemical, NeuroSMM set, 635/667 nm fluorescence, primary screen (AID 1119); conditions: small-molecule microarray, higher = more signal, called active from +8 up or from −8 down;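 also: probe is the protein aXip251-270 applied at 1 µg/mL to compound-printed slides; binding of probe to printed compounds measured as 667 nm fluorescence plus signal to noise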
[12] = probe aNOTCH3 binding on compound microarray – biochemical, small-molecule microarray, 635/667 nm fluorescence, primary screen (AID 1120); conditions: higher = more signal;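 also: probe is a biotin-tagged antibody raised against NOTCH3 rather than NOTCH3 protein; score merges spot fluorescence near 667 nm with spot signal to noise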
[13] = probe aNOTCH2 binding on compound microarray – biochemical, small-molecule microarray, 635/667 nm fluorescence, primary screen (AID 1121); conditions: higher = more signal;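 also: score merges feature fluorescence read at 667 nm with its signal to noise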
[14] = biological target: Carbonic anhydrase 2 (Homo sapiens) (UniProt P00918); assay: compounds binding carbonic anhydrase 2 – biochemical, small-molecule microarray, Alexa647-labelled CAII, profiling panel (AID 1122); conditions: CAII-A647 binding fluorescence, higher = more signal
[15] = COS7 lysate on small-molecule microarray, probe aHis, 635 nm (AID 1123); conditions: COS7 cell lysate, fluorescence, higher = more signal;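 also: z-score combines 667nm fluorescence intensity with signal-to-noise per printed compound spot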
[16] = probe aLAP1 signal on lysate-treated microarray – cell lysate, small-molecule microarray, COS7 lysate, primary screen (AID 1124); conditions: probe aLAP1, fluorescence, higher = more signal;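 also: lysate comes from COS7 cells expressing LAP1 and is applied at 0.3 µg/mL; score merges spot fluorescence near 667 nm with signal-to-noise over triplicate slides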
Sam68 (KHDRBS1) = assay: compounds binding KHDRBS1 protein – biochemical, small-molecule microarray, 635 nm fluorescence, primary screen (AID 1125); conditions: higher = more signal;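 also: score merges 667 nm channel intensity with signal to noise over triplicate slides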
[17] = system: Chordin-like protein 2 (CHRDL2); assay: compounds binding chordin-like 2 – biochemical, small-molecule microarray, 635 nm fluorescence, primary screen (AID 1126); conditions: fluorescence 635 nm, higher = more signal;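 also: printed compound slides probed with Chrdl2 protein at 4 µg/mL for 1 h at 4 C; score merges 667 nm emission intensity with signal to noise over three replicate slides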
[18] = biological target: Concanavalin-A (Canavalia ensiformis) (UniProt P02866); assay: compounds binding concanavalin A lectin – biochemical, small-molecule microarray, Alexa647 label, 635 nm, artefact control for SMM control protein annotation, primary screen (AID 1127); conditions: ConA-A647 binding fluorescence, higher = more signal;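 also: z combines 667 nm emission intensity with signal-to-noise across three replicate slides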
Chain of Concanavalin-A (Canavalia ensiformis) (P02866 whole entry, looked up): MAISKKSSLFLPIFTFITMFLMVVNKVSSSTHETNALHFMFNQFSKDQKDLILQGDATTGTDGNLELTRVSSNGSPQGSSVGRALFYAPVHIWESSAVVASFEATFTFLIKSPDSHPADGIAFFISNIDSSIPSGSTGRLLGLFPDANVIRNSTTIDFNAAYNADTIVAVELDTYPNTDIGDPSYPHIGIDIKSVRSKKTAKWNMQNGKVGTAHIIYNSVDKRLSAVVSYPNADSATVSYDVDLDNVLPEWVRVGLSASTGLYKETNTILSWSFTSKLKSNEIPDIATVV

Chain of Albumin (Bos taurus) (P02769 whole entry, looked up): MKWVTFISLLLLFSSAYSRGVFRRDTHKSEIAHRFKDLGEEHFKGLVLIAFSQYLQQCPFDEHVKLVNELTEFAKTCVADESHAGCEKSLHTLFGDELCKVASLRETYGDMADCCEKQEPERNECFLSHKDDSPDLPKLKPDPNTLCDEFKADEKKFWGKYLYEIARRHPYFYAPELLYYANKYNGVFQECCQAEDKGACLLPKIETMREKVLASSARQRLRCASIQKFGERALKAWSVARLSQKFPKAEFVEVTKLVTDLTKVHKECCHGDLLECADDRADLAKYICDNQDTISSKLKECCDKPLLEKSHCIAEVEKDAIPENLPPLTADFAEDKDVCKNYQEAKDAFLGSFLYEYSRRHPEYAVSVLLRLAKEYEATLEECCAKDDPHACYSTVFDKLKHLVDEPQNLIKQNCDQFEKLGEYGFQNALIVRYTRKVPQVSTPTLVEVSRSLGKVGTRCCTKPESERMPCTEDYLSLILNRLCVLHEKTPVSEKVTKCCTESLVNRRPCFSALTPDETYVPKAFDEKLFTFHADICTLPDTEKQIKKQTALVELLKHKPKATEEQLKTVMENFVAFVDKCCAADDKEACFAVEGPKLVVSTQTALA
Chain of Torsin-1A-interacting protein 1 (Homo sapiens) (Q5JTV8 whole entry, looked up): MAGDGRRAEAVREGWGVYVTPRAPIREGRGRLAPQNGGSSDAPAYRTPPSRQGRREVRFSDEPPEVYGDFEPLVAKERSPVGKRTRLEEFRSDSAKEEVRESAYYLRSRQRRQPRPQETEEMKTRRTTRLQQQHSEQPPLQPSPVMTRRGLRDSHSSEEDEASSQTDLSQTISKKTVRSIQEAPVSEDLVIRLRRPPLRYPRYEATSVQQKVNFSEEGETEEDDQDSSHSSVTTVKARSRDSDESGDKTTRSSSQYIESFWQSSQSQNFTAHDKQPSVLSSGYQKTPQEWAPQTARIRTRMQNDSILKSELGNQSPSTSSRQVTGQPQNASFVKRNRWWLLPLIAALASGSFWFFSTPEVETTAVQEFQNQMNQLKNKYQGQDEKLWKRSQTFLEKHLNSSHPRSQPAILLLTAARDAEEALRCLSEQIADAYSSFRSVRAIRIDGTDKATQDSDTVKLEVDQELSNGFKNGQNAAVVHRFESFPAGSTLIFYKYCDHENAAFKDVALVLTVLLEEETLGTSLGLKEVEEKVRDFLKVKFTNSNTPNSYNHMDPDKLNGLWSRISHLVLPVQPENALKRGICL
Chain of Left-right determination factor 2 (Homo sapiens) (O00292 whole entry, looked up): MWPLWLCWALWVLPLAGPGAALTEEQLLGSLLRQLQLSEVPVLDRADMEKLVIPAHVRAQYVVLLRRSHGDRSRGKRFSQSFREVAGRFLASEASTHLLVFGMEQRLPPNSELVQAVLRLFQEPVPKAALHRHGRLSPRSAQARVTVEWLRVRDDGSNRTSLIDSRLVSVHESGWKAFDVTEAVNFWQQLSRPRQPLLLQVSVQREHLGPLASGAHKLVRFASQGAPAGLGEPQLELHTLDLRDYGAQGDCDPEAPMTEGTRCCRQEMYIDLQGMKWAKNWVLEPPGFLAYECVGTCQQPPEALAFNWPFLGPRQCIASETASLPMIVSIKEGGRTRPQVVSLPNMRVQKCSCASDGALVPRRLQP
Chain of Alpha-bungarotoxin (Bungarus multicinctus) (P60615 whole entry, looked up): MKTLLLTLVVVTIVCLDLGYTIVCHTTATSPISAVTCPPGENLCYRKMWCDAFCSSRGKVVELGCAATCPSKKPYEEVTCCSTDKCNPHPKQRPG

Compound | composite z-score [1] | z-score [2] | composite z-score [3] | composite z-score [4] | composite z-score [5] | composite z-score [6] | composite z-score [7] | composite z-score [8] | composite z-score [9] | composite z-score [10] | composite z-score (Albumin (Bos taurus)) | composite Z-score [11] | composite z-score [12] | composite z-score [13] | composite z-score [14] | composite z-score [15] | composite z-score [16] | composite z-score (Sam68 (KHDRBS1)) | composite z-score [17] | composite z-score [18]
CCOC(=O)C[C@H]1[C@H](OC(=O)Cc2ccc3c(c2)OCO3)[C@@H](NC(=O)CC(C)C)c2cc(OCCCO)ccc2N1C(=O)c1ccc2ccccc2n1 | 1 | -0.699 | 0.305 | 0.42 | -0.717 | -0.0405 | -0.221 | -0.0208 | 0.633 | 0.185 | 0.808 | 0.0066 (inactive) | 0.121 | -0.162 | -0.107 | 0.26 | -0.0904 | 0.797 | 0.386 | 0.369
Cc1ccc(S(=O)(=O)N2[C@@H](c3ccccc3)C(C(=O)O)=C[C@H]2C(C)(C)C)cc1 | 1.15 | -1.25 | 0.261 | 2.24 | 0.75 | -0.0718 | -0.107 | -0.0252 | 1.49 | 1.94 | 1 | 0.882 (inactive) | 0.178 | 0.0458 | 0.756 | 2.82 | 0.827 | 1.3 | -0.301 | 1.17
C[C@H]1C2[C@H](Cc3ccccc3)NC(=O)[C@]23C(=O)N[C@@H](Cc2ccccc2)C(=O)N2CCC[C@H]2C(=O)NC/C=C/CC/C=C/C3[C@@H]2O[C@]12C (stereo not given in full) | 0.611 | -0.382 | 0.148 | -0.133 | -0.945 | -0.156 | -0.221 | -0.0503 | 0.0565 | 0.857 | 0.688 | -0.571 (inactive) | 0.073 | -0.159 | 0.619 | 0.501 | 0.472 | 0.868 | 0.638 | 0.236
CN1C(=O)C2C=CC(C(O)c3ccc([N+](=O)[O-])cc3)N(Nc3ccccc3)C2C1=O (stereo not given) | 1.41 | 0.514 | -0.258 | 2.04 | 0.843 | 0.0968 | 1.01 | 1.53 | 0.0788 | 1.44 | 1.06 | -1.05 (inactive) | 0.315 | -0.0305 | 0.652 | 1.94 | 0.701 | 1.31 | 0.196 | 1.15
CCCCC(=C=CC[C@@H](O)c1ccc(OCCO)cc1)CCO | -0.919 | -0.96 | -0.488 | -0.45 | 0.0486 | -0.101 | -0.154 | -0.314 | 0.764 | 0.657 | 0.543 | 0.742 (inactive) | -0.0947 | -0.12 | 0.755 | 1.46 | 0.145 | 0.118 | -0.346 | -0.321
C=CCNC(=O)[C@H]1[C@@H]2C(=O)O[C@@H](c3ccccc3)[C@@H](c3ccccc3)N2[C@@H](c2ccc(OCCO)cc2)[C@]12C(=O)Nc1ccc(C#Cc3ccc(OC)cc3)cc12 | 1.02 | -2.18 | 0.699 | 0.573 | 0.787 | 0.104 | 0.465 | -0.403 | 1.1 | 1.71 | 0.404 | 0.637 (inactive) | 0.146 | 0.0805 | 0.386 | 2.34 | 0.315 | 1.3 | 0.581 | 1.18
COC(=O)[C@]1(Cc2ccccc2CN=[N+]=[N-])N=C(c2ccc(OCCCO)cc2)O[C@@H]1c1ccccc1N=[N+]=[N-] | -0.131 | -2.65 | -0.0976 | -0.0209 | -0.307 | -0.0346 | -0.018 | 1.03 | 0.963 | 0.37 | -0.427 | -0.741 (inactive) | 0.0026 | 0.015 | 0.518 | 0.999 | 1.47 | 0.163 | 0.62 | 0.91
C=CCNC(=O)[C@H]1[C@@H]2C(=O)O[C@@H](c3ccccc3)[C@@H](c3ccccc3)N2[C@@H](c2ccc(OCCO)cc2)[C@]12C(=O)N(C(=O)OCCOC)c1ccc(C#CCNC(N)=O)cc12 | 1.06 | -0.197 | 0.716 | 1.17 | 0.152 | 0.291 | 0.194 | 0.49 | 1.33 | 2.1 | 0.452 | -0.0518 (inactive) | 0.0927 | -0.0132 | 0.396 | 1.73 | 0.812 | 1.22 | 0.742 | 1.11
COC(=O)[C@]1(Cc2ccccc2N=[N+]=[N-])N=C(c2ccc(OCCCO)cc2)O[C@@H]1c1ccccc1CN=[N+]=[N-] | 1.37 | -3.42 | 0.112 | 0.149 | -0.529 | -0.148 | -0.0324 | 1.14 | 1.3 | 0.874 | -0.836 | 0.636 (inactive) | 0.169 | -0.0439 | 0.483 | 1.36 | -0.0388 | 1.27 | 0.232 | 0.844
O=C(NC1CC1)[C@@H]1c2ccccc2C(=O)N(C2CCCCC2)[C@H]1c1ccc(CO)cc1 | 0.178 | -2.14 | 0.0863 | 0.576 | 0.109 | -0.176 | -0.321 | -0.16 | 0.482 | 1.5 | -0.0383 | 0.635 (inactive) | -0.214 | -0.136 | 0.554 | 2.64 | 1.99 | 0.454 | -0.696 | 0.332
CC(C)(C)OC(=O)CC[C@@]1(C(N)=O)N=C(c2ccc(OCCCO)cc2)O[C@@H]1c1ccccc1CN=[N+]=[N-] | 1.35 | 0.0506 | -0.0243 | 2.47 | 1.9 | 0.188 | 0.553 | 1.52 | 1.48 | 2.58 | 0.818 | -0.0657 (inactive) | 0.651 | 0.27 | 0.876 | 3.13 | 1.12 | 0.914 | 0.312 | 0.933

— PubChem BioAssay
